An excerpt weighted towards active compounds, which were near 7.9% of everything screened.
HCV inh: qHTS Assay for Inhibitors of Hepatitis C Virus (HCV); 340,000 compounds, 3.4% hits; AID 651820, 2012; Huh7.5.1 HCVcc-Cre infection, luciferase reporter, 44 h; Potency, µM (series often up to 41.8 µM), hits mostly inhibitors; active = well fitted inhibition curve with a large enough effect; inconclusive = small, poorly fitted or top-dose-only effect, or another doubt; inactive = no such curve, though single readings can be large or run the other way
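Compounds are dispensed onto cells plated 4 h earlier at 1,000 per well, with HCVcc-Cre virus (about 0.5 moi) added next. Following 44 h of culture, luminescent signal is measured for 15 sec after 15 min with substrate at room temperature.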
LASV entry inh: qHTS for Inhibitors of binding or entry into cells for Lassa Virus; Lassa virus pseudotype entry inhibition, cell reporter; Potency, µM (series often up to 37.9 µM), actives largely listed as inhibitors; 300,000 compounds, 1.2% hits; AID 540256, 2011; calls by dose curve; tested in HEK293 cells; also: nearly all actives have a fitted effect of over 50% in size
FMDV inh: High Throughput Screening for Foot and Mouth Disease Virus Antivirals | 410,000 compounds, 1.2% hits | AID 1159524, 2015 | FMDV antiviral cell-based qHTS | Potency, µM (doses to about 57.9 µM), hits mostly inhibitors; calls by dose curve; tested in HEK293T cells; also: read-out not given here; nearly all actives have a fitted effect of over 45% in size
HCMV antiviral: qHTS Assay for inhibitors of the human cytomegalovirus (HCMV); 410,000 compounds, 4.5% hits; HFF cells, HCMV-luciferase reporter, 72 h; active compounds read low; activity change, negative = inhibition, % at 57.5 µM; in the data active = activity change below about -60%; inconclusive = no clear call, values can overlap the other calls; inactive = above about -39%
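Screen run at 2 compound doses on HFFs infected with reporter HCMV, MOI 1 PFU/cell. Luciferase activity from cell lysates at 72 h post infection gave inhibition relative to buffer-only and Salinomycin wells.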
MARV entry inh: qHTS for inhibitors of binding or entry into cells for Marburg Virus; Marburg virus pseudotyped entry inhibition, cell reporter; Potency, µM (doses to about 37.8 µM), actives largely listed as inhibitors; 300,000 compounds, 1.8% hits; calls by dose curve; tested in HEK293 cells
Hits are given with their value.

What do the screens show for `CCOC(=O)N1CCC(NC(=O)c2ccc3c(c2)N(Cc2ccc(Cl)cc2)C(=O)c2ccccc2S3(=O)=O)CC1`?
LASV entry inh: inactive; FMDV inh: inactive; HCMV antiviral: inactive; MARV entry inh: inconclusive

What do the screens show for `c1ccc2nc(OCCN3CC3)ccc2c1`?
HCV inh: inconclusive; LASV entry inh: inconclusive; FMDV inh: inactive; HCMV antiviral: -64; MARV entry inh: inconclusive

What do the screens show for `CC(=O)c1cc2c(s1)-c1cc(F)ccc1OC2`?
HCV inh: inactive; LASV entry inh: inactive; FMDV inh: inactive; HCMV antiviral: inactive; MARV entry inh: inconclusive

What do the screens show for `COc1cccc([C@@H]2[C@@H](C)CC[C@@H]3C(=O)NC[C@H](O)CN32)c1`?
MARV entry inh: inactive

What do the screens show for `CC(C)Cn1c(=O)c(C(=O)N/N=C/c2cccc(F)c2)c(O)c2ccccc21`?
HCV inh: 20µM; LASV entry inh: inactive; FMDV inh: inactive; HCMV antiviral: inconclusive; MARV entry inh: inconclusive

Results for Cc1ccccc1C1(CC(=O)N2CCCCC2c2cccnc2)CC(=O)N(C2CCCC2)C1=O (centres undefined) ?
FMDV inh: inactive

Results for O=C(c1cc2nc(-c3cccs3)cc(C(F)(F)F)n2n1)N1CCCc2ccccc21 ?
HCV inh: 10µM; LASV entry inh: inconclusive; FMDV inh: inactive; HCMV antiviral: inconclusive; MARV entry inh: inconclusive

How did O=C(c1cccc(C(F)(F)F)c1)C1CCCN(Cc2ccccc2O)C1 (centres undefined) do in these assays?
HCV inh: inactive; LASV entry inh: inactive; FMDV inh: inactive; HCMV antiviral: inactive; MARV entry inh: inactive

How did CCN(CC)c1ccc2cc(C(C)=O)c(=O)oc2c1 do in these assays?
HCV inh: inactive; LASV entry inh: inconclusive; FMDV inh: inactive; HCMV antiviral: inactive; MARV entry inh: inactive

How did O=C(CSc1nc2nc3c(cc2c(=O)n1-c1ccccc1)CCCC3)Nc1cccc2ccccc12 do in these assays?
HCV inh: inconclusive; LASV entry inh: inactive; FMDV inh: inactive; HCMV antiviral: inactive; MARV entry inh: inconclusive

How did COc1ccc(-c2coc3cc4oc(=O)c5ccccc5c4cc23)cc1F do in these assays?
HCV inh: inconclusive; LASV entry inh: inconclusive; FMDV inh: inactive; HCMV antiviral: -85; MARV entry inh: inactive

What do the screens show for `O=C(C1CCCCC1)N1CCN(c2nc(-c3ccc(F)cc3)cs2)CC1`?
HCV inh: inconclusive; LASV entry inh: inactive; FMDV inh: inconclusive; HCMV antiviral: -60; MARV entry inh: inactive

How did O=C(COC(=O)COc1ccccc1[N+](=O)[O-])NC1CCCC1 do in these assays?
HCV inh: inactive; LASV entry inh: inactive; FMDV inh: inactive; HCMV antiviral: inactive; MARV entry inh: inactive

Results for O=C(NCCCn1ccnc1)Nc1ccc(Cl)c(Cl)c1 ?
HCV inh: inactive; LASV entry inh: inactive; FMDV inh: inactive; HCMV antiviral: -106.5; MARV entry inh: inactive

What do the screens show for `COc1ccc(-c2n[nH]c3c2C(c2ccc(O)cc2)N(c2ccc(Br)cc2)C3=O)cc1` (centres undefined)?
LASV entry inh: inactive; FMDV inh: 31.6µM; HCMV antiviral: inactive; MARV entry inh: inactive

How did CSc1nnc(C(C)(C)C)c(=O)n1/N=C/c1ccc(Cl)cc1 do in these assays?
HCV inh: inactive; LASV entry inh: inactive; FMDV inh: inactive; HCMV antiviral: inactive; MARV entry inh: inactive

What do the screens show for `CCOC(=O)c1ccc(NC(=O)Nc2ccc(OC)c(OC)c2)cc1`?
HCV inh: 25.1µM; LASV entry inh: inactive; FMDV inh: inactive; HCMV antiviral: inconclusive; MARV entry inh: inactive

How did O=C(c1ccccc1Br)N(Cc1ccco1)Cc1ccco1 do in these assays?
LASV entry inh: inactive; FMDV inh: inactive; HCMV antiviral: inactive; MARV entry inh: inactive

How did CCOC(=O)c1cc(S(=O)(=O)Nc2c(C)cc(C)cc2C)[nH]n1 do in these assays?
LASV entry inh: inactive; FMDV inh: inactive; HCMV antiviral: inactive

What do the screens show for `Cc1ccc(NC(=O)Cc2ccc(-n3c(C)nc4cccnc43)cc2)c(Cl)c1`?
LASV entry inh: inactive; FMDV inh: 16µM; HCMV antiviral: active

Results for CC(C)(C)OC(=O)N1CCc2nc(N3CCN(c4ncccn4)CC3)ncc2C1 ?
LASV entry inh: inconclusive; FMDV inh: inconclusive; HCMV antiviral: inactive; MARV entry inh: inactive
